The text below walks through data of PubChem BioAssay AID2314 (National Center for Advancing Translational Sciences (NCATS), 2010).

Among all 300,000 compounds or so, about 37,000 (12%) were called active. This excerpt belongs to a sample that is enriched for actives. Values without a mark were called inactive. Cut-off read from the data, not from the text of the source: active = max response mostly above about 13% (no sharp cut-off); inactive = mostly below about 14%.

The assay is described as follows: Cycloheximide Counterscreen for Small Molecule Inhibitors of Shiga Toxin. Note: read at 38.3 µM for the half of the compounds with a filed dose; 0% is about no effect. Particulars: cell reporter, cycloheximide protein synthesis inhibition counterscreen; stronger effect = higher value.
Turning to `COc1ccc(C)cc1Nc1n[n+](-c2ccccc2)c(-c2cccc(Cl)c2Cl)s1`, the max response is -1.46%.
On to `COc1ccc(S(=O)(=O)N2CCSCC2)cc1`, for which the max response is -2.78%.
On to `O=C(Nc1ccc(-c2nnc(-c3ccccc3)o2)cc1)C1CCCO1` (configuration not stated), for which the max response is 39.1% (active).
For the compound `Cc1ccc(-c2csc(NC(=O)Cn3[nH]c(=O)c4ccccc4c3=O)n2)cc1`, the max response is 11.5%.
For the compound `CC(=O)C1=C(O)C(=O)N(c2ccc(Br)cc2)C1c1ccc([N+](=O)[O-])cc1` (configuration not stated), the max response is -1.92%.
In the case of `COc1ccc(C2CC(c3cccs3)=NN2C(=O)CCC(=O)O)cc1OC` (configuration not stated) it was -0.943%; in that of `Cc1ccc(N2C(=O)CC(NCc3ccc4c(c3)OCO4)C2=O)cc1Cl` (configuration not stated), 24% (active); in that of `CCOC(=O)N1CCC(N2Cc3cccc(C(=O)Nc4ccc(S(=O)(=O)N(CC)CC)cc4)c3C2=O)CC1`, -7.45%.
As for `Cc1ccc2occ(/C=N/NC(=O)c3ccccc3C)c(=O)c2c1`, the max response is 9.31%.
Take `COc1ccc(NC(=S)N2CCc3cc(OC)c(OC)cc3C2)cc1`: the max response is 14.2%.
In the case of `Nc1nc(SCC(=O)Nc2ccc(Cl)cc2C(F)(F)F)n[nH]1` it was -3.77%.
In the case of `O=C(CNC(=O)c1cccnc1)N/N=C/c1cc(Br)c(O)c(Br)c1` it was -1.81%.
Take `COc1ccc2oc(=O)cc(CN3CCOCC3)c2c1`: the max response is -3.2%.
In the case of `O=C(NC1CCCC1)c1ccc(Br)s1` it was 19.5% (active); in that of `CC(C)n1c(NCc2c[nH]c3ccccc23)nc2ccccc21`, 5.28%.
As for `COc1ccc(CN2CCc3nc(Nc4ccccc4)ncc3C2)c(OC)c1OC`, the figure is 12.2%.
As for `O=S(=O)(Nc1ccccc1)c1ccc(NS(=O)(=O)c2cccs2)cc1`, the max response is -2.66%.
On to `COc1ccccc1C(=O)N(C1=NC(C)CS1)c1ccc(Cl)cc1` (configuration not stated), for which the max response was -1.66%.
`OCCCNc1nccc(-c2cc(Nc3cccc(Cl)c3)ncn2)n1`: the max response was 26.9% (active).
For the compound `Cc1ccc(/C=C/C(=O)Nc2ccc([N+](=O)[O-])c(NC(=O)/C=C/c3ccc(C)o3)c2)o1`, the max response is -2.46%.
As for `CCN(CC)S(=O)(=O)c1ccc(Cl)c(C(=O)NC(C)C(c2cccs2)N2CCCC2)c1` (configuration not stated), the max response was 3.13%.
For `CCOc1cc(NC(=S)NCCCN(C)C)c(OCC)cc1NC(=O)C1CC1`, the max response is -1%.
As for `COc1ccc(Cc2nc3ccc(C(=O)NCC4CCOCC4)cc3o2)cc1OC`, the figure is 23.6% (active).
For the compound `COc1ccc(-n2nc(C(=O)NCC(=O)N3CCCCCC3)c3ccccc3c2=O)cc1Cl`, the max response is 1.06%.
Turning to `COc1cc(C(=O)N2CCOCC2)cc(OC)c1OC`, the max response was -5.91%.
As for `O=C(Nn1cnc2ccccc2c1=O)c1ccc([N+](=O)[O-])cc1Cl`, the figure is 3.29%; as for `COc1cccc(C(=O)NCCSc2ccc(Br)cc2)c1`, 3.16%; as for `O=C(CN1C(=O)COc2ccc(Cl)cc21)Nc1ccc(N2CCOCC2)cc1`, 1.87%.
Take `CCOc1ccc(NC(=O)CCCCCN2C(=O)[C@@H]3Cc4ccccc4CN3C2=O)cc1`: the max response is 6.74%.
As for `Cc1ccc(O)c(CNc2nc3ccccc3n2C)c1`, the figure is 35% (active); as for `COc1ccc(CCC(C)N2CCc3ccccc3C2)cc1` (configuration not stated), 1.02%; as for `COc1ccc(C(=O)CSc2nnc(-c3ccco3)o2)cc1`, 11.4%.
As for `COc1cccc(NC(=O)C(Sc2nc3ccccc3c(=O)n2CC(C)C)c2ccccc2)c1` (configuration not stated), the figure is 0.135%; as for `c1ccc(-n2nnnc2NC2CCCCCC2)cc1`, -1.89%.
As for `O=C(NN=C1CCC(=NNC(=O)c2cccnc2)CC1)c1cccnc1`, the figure is 22.4% (active).
`CCOCCCNC(=O)c1c[nH]c2cc(C)ccc2c1=O`: the max response is 15.4% (active).
In the case of `C=CCn1c(SCc2ccccc2)nc2c1c(=O)[nH]c(=O)n2C` it was -1.99%.
In the case of `C/C(=N\N=C(N)N)c1ccc(Cl)cc1` it was -3.34%; in that of `COCCN(Cc1cc2cc3c(cc2nc1Cl)OCO3)C(=O)c1cccc(C)c1`, 5.64%.
In the case of `Cc1c(Cl)cccc1NC(=S)NCC(O)c1ccccc1` (configuration not stated) it was 7.6%.
Consider `COc1ccc(-n2cnnc2SCC(=O)Nc2cccc([N+](=O)[O-])c2)cc1`, for which the max response was -4.87%.
As for `CCC(C(=O)OC)n1cnc2scc(-c3ccc(C)cc3)c2c1=O` (configuration not stated), the figure is 0.506%; as for `Cc1ccc(N/N=C2\COC(C)(C)CC2=O)cc1`, 73.1% (active); as for `COc1cc(OC)c(NS(=O)(=O)c2cn(C)cn2)cc1Cl`, -0.545%.
Regarding `COc1ccc(/C=C/C(=O)NC(=S)N2CCCC(C(N)=O)C2)cc1` (configuration not stated), the max response was 12.7%.
As for `CCOc1ccccc1NC(=O)Cn1ncc2ccc([N+](=O)[O-])cc21`, the figure is 8.74%.
Consider `CCN(CC)S(=O)(=O)c1cccc(C(=O)NCC(=O)OCC(=O)NCc2ccccc2)c1`, for which the max response was -1.61%.
As for `Fc1ccccc1CCNc1nnnn1-c1ccccc1`, the figure is 0.858%; as for `CCC(=O)NCCc1nc2ccccc2n1CC`, -2.66%; as for `Oc1ccc(N2CCN(C(=S)NCc3ccccc3)CC2)cc1`, -5.44%.
In the case of `Cn1nc(-c2ccc(Cl)cc2)c2cc(C(=O)NCc3ccco3)sc21` it was -3.6%; in that of `CCOC(=O)c1sc(NC(=O)c2ccncc2)nc1C`, 0.888%.
As to `Cc1onc(-c2ccccc2)c1C(=O)Nc1ccccc1C#N`, the max response was 3.86%.
In the case of `Cc1nc(N2CCOCC2)c2c(C)c(C(=O)Nc3ccc(C(F)(F)F)cc3)sc2n1` it was -1.52%.
In the case of `Cc1ccc(/C=N/NC(=O)C2=NNC(c3ccccc3)(c3ccccc3)C2)c(O)c1` it was 9.49%; in that of `O=C(NCc1ccccc1)C1CCN(C(=O)Cc2ccccc2)CC1`, -1.63%; in that of `CNC(=O)c1sc(Nc2ccc(OCc3ccccc3)cc2)nc1C`, 10.4%.
As for `COc1c(O)c2c(=O)cc(OC)c3c4c(OC)cc(=O)c5c(O)c(OC)c6c(c(c1C[C@@](C)(O)[C@H]6C(C)=O)c23)c54`, the figure is 2.19%; as for `O=C(/C=C/Nc1ccccc1)c1cnc(-c2ccccc2)s1`, 1.67%; as for `COCc1c(N)c(C)nc(Cl)c1C#N`, 14% (active).
For `O=C(O)CCC(=O)N(Cc1ccccc1)Cc1ccccc1`, the max response is -1.7%.
`CSc1cccc(NC(=S)N(C(C)C)C(C)c2ccccn2)c1` (configuration not stated): the max response was 9.01%.
As for `O=C(CN1CCN(Cc2ccccc2)CC1)Nc1ccc(F)c(F)c1`, the max response is 2.05%.
In the case of `CCn1nc(C)cc1C(=O)N1CCCC(C(=O)c2cccc(OC)c2)C1` (configuration not stated) it was 2.78%; in that of `Cc1ccc(S(=O)(=O)C2(S(=O)(=O)c3ccc(C)cc3)CCCC2)cc1`, -2.93%.
`COc1ccc(NC(=O)CC2C(=O)NC3CCCCC3N2C(=O)c2ccc(F)cc2)cc1` (configuration not stated): the max response is -1.58%.
In the case of `CC(C)CC(=O)NC(=S)NCc1ccccc1` it was 3.76%.
Regarding `Cc1ccc2c(c1)C1CN(C)CCC1N2C(=S)Nc1ccc(Cl)cc1Cl` (configuration not stated), the max response was -1.23%.
On to `O=C(COC(=O)c1ccc(S(=O)(=O)N2CCc3ccccc3C2)cc1)NC(=O)NCc1ccco1`, for which the max response is 6.51%.
Turning to `COc1cccc(-c2coc3cc4oc(=O)c(CC(=O)O)c(C)c4cc23)c1`, the max response is 7.42%.
In the case of `Cc1ccc(-c2nn(-c3ccccc3)cc2/C=N/NC(=O)c2ccc3c(c2)OCO3)cc1` it was 16.9% (active).
For `O=C(O)CCCN1C(=O)c2ccccc2Sc2ncccc21`, the max response was -1.01%.
As for `O=C(c1cc(-c2ccc(Cl)cc2)on1)N1CCN(c2ccccc2)CC1`, the figure is 30.2% (active).
As for `COc1ccc(/C=N/N(C)C2=NS(=O)(=O)c3ccccc32)cc1OC`, the figure is -4.65%.
Regarding `CC(OC(=O)c1ccc2noc(-c3ccccc3)c2c1)C(N)=O` (configuration not stated), the max response is 2.78%.
In the case of `c1ccc2c(C[n+]3csc4ccccc43)cccc2c1` it was 9.31%; in that of `COc1ccccc1C(=O)NC(=S)Nc1ccccc1N1CCCCC1`, 18.9% (active); in that of `O=C(O)CSc1c2c(nc3cc(C(=O)Nc4cccc(C(F)(F)F)c4)ccc13)CCCC2`, -2.41%.
In the case of `CCOC(=O)Cc1csc(NC(=O)COc2ccc3c(C)cc(=O)oc3c2)n1` it was 5.78%.
For the compound `Cc1cccc(NC(=O)c2ccc3nsnc3c2)c1C`, the max response is 10.4% (active).
In the case of `Cc1cccc(NC(=O)c2ccccc2NC(=O)C(C)(C)C)n1`, the max response was -4.22%.
As for `CC1CN(S(=O)(=O)c2cccc(C(F)(F)F)c2)CN1C(=O)N1CCOCC1` (configuration not stated), the figure is -5.77%.
On to `Cc1ccc(-c2noc(CCC(N)=O)n2)cc1`, for which the max response is 15.6% (active).
For the compound `COc1cccc(C(=O)Nc2nnc(S(=O)(=O)N3CCOCC3)s2)c1`, the max response is -4.33%.
Take `COc1ccc(OCC(=O)NCCS(=O)(=O)N2CCN(c3ccc(F)cc3)CC2)cc1`: the max response is 13.1%.
In the case of `CCN(CC)N=Nc1cccc(NC(C)=O)c1` it was 15.1% (active); in that of `COc1cccc(-n2c(N)cc(=O)nc2SCC(=O)Nc2cc(C)on2)c1`, -3.66%.
Consider `COc1cc(NC(=O)CN(C)S(=O)(=O)c2ccc3nc(C)sc3c2)cc(OC)c1`, for which the max response is -1.04%.
`CC(C)Cn1c(=O)c2ccccc2n2c(CCC(=O)NCc3ccccn3)nnc12`: the max response was 15.7%.
In the case of `CCOc1ccccc1OCCCNCc1ccccc1` it was -2.14%; in that of `Cc1ccccc1OCC(=O)NCC(=O)OCC(=O)c1ccc2ccccc2c1`, 1.31%.
As for `Cc1nc2c(c(=O)n1Cc1ccco1)c1nc3ccccc3nc1n2Cc1ccccc1`, the figure is -2.66%.
